Bioassay records (PubChem)
A selection: hits, their analogues and other compounds. The true share with any hit is near 9.9%.
SW480 rerep: induces DNA re-replication in SW480 colon adenocarcinoma cells | SW480 DNA re-replication, Hoechst DNA content imaging, 48 h | 340,000 compounds, 1.8% hits | Potency, µM (highest dose often 46.1 µM), for inactives: top-dose re-replication activation, hits mostly activators; note: potency is the fitted concentration of half-maximal effect; % of control where 0% means no effect; nearly all actives have a fitted effect of over 55% in size
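Image-based read-out: total Hoechst fluorescence of nuclei (405 nm excitation, 500-530 nm emission), with hits raising the fraction of high-intensity nuclei. SW480 colon cells incubated 48 hr with compounds at 37 C.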
KB-V1 cytotox: KB-V1 MDR subline cytotoxicity; KB-V1 MDR cells viability, CellTiter-Glo, 72 h; Potency, µM (highest dose often 46.1 µM), usual class: cytotoxic; 400,000 compounds, 3.4% hits; note: potency is the fitted concentration of half-maximal effect; % is set by controls: 0 for no effect and ±100 for the full control effect; nearly all actives have a fitted effect of over 60% in size
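Luminescent ATP read-out (CellTiter-Glo, 10 min) measures survival of drug-selected KB-V1 MDR cells after 72 h, 37 degrees C compound exposure. Medium: phenol-red-free DMEM, 10% FBS. Values from fitted concentration-response curves.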
KB-3-1 cytotox: kills parental KB-3-1 adenocarcinoma cells; KB-3-1 viability, CellTiter-Glo ATP luminescence, 72 h; Potency, µM (series often up to 46.1 µM), actives largely listed as cytotoxic; 400,000 compounds, 1.4% hits; AID 1347075; note: potency is the fitted concentration of half-maximal effect; % is set by controls: 0 for no effect and ±100 for the full control effect; nearly all actives have a fitted effect of over 60% in size
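Parental KB-3-1 viability, qHTS format: 72 h compound exposure, 37 °C; CellTiter-Glo; media-only wells and DMSO plates as controls; concentration-effect fits on corrected data.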
IL1B secr inh: inhibitors of inflammasome signaling (IL-1 beta secretion) | THP-1 LPS/ATP IL-1B secretion, AlphaLISA, 16 h; stronger effect = lower value | activity change, % at 57.5 µM | 360,000 compounds, 4.7% hits | AID 743279; in the data active = activity change below about -50%; inconclusive = mostly about -30% to -49%; note: % is set by controls: 0 for no effect and ±100 for the full control effect
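Secreted IL-1B measured by AlphaLISA bead assay after 16 h compound exposure of THP-1 cells; compounds (final up to 57.5 uM) added 1 h before LPS (250 ng/mL) and ATP (1.25 mM) stimulation; lower signal means less secretion.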
MCF10A rerep: induces DNA re-replication in MCF 10a normal breast cells | MCF 10A DNA re-replication, Hoechst nuclear intensity, 48 h | 350,000 compounds, 2.9% hits | Potency, µM (series often up to 46.1 µM), for the others: top-dose activity, positive = re-replication, hits mostly activators | AID 624296; note: potency is the fitted concentration of half-maximal effect; % of control where 0% means no effect; nearly all actives have a fitted effect of over 50% in size
An asterisk follows results filed as active; i = inactive; ? = inconclusive; . = no result given; ! = repeats disagree; [ ] = dose if it differs, or a comment. Unless noted, calls come from the whole dose curve; as a rule, active = well fitted curve in the direction sought with a large enough effect; inconclusive = small, poorly fitted or top-dose-only effect, or another doubt; inactive = no such curve, though single readings can be large; an effect the other way counts as inactive or inconclusive.

SMILES	SW480 rerep	KB-V1 cytotox	KB-3-1 cytotox	IL1B secr inh	MCF10A rerep
COc1cc(/C=N/N(C)c2ccccc2)ccc1O	-4%	?	?	?	11%
Cc1ccc(C(=O)NCC(=O)OCC(=O)Nc2ccccc2C#N)s1	-7%	i	i	14	-1%
C=CCn1c(SCC(=O)c2[nH]c(C)c(C(=O)OCC)c2C)nc2scc(-c3ccccc3)c2c1=O	8%	i	i	12	?
Cc1ccc(C)c(C(=O)Nc2cc(C)nn2-c2nc(C)cc(C)n2)c1	8%	?	21µM*	-8	?
COc1ccc(NC(=O)Nc2cccs2)cc1Cl	5%	i	i	-52*	19%
COc1ccc(-c2cc(C(=O)Oc3ccc([N+](=O)[O-])cc3)c3ccccc3n2)cc1	?	i	i	6	18µM*
Cc1cccc(C)c1-n1c(SCC(=O)N2CC(=O)Nc3ccccc32)nc2ccccc2c1=O	.	18µM*	?	-11	9%
CN(/N=C/c1ccc(O)cc1O)c1nc(-c2ccccc2)cc(-c2ccccc2)n1	?	i	?	-24	18µM*
COC(=O)c1cc2occc2n1CC(=O)Nc1ccc(N(C)C)cc1	.	i	i	.	.
Cc1cccc(N2C(=O)CC(Sc3nc(C)c4c(n3)CCCC4)C2=O)c1 (stereo unspecified)	5.8µM*	16µM*	i	5	12%
COC(=O)N/N=C/c1cccs1	-8%	?	?	-10	-1%
O=C(O)/C=C\c1ccc(Cn2ccnc2)cc1	-8%[20.6 µM]	.	.	.	1%[20.6 µM]
CCNC(COC(=O)c1ccc([N+](=O)[O-])cc1)C1CCCCC1 (stereo unspecified)	-2%	i	i	16	0%
Nc1ccc2nc(SCc3ccc([N+](=O)[O-])cc3)sc2c1	-6%	?	i	-20	-2%
O=C(Nc1ccc(Cl)cc1)NN1CC(=O)N(c2cccc(C(F)(F)F)c2)CC1=O	-5%	i	i	9	1%
COc1cc(C(=O)NCCOc2cc(C)cc(C)c2)cc(OC)c1OC	7.3µM*	5.8µM*	4.6µM*	27	21µM*
CCCCCn1c(CN(C)Cc2ccccc2)nc2c1c(=O)n(C)c(=O)n2C	5%	2.3µM*	18µM*	-22	?
COc1ccccc1CNCC(O)(c1ccc(F)cc1)c1ccc(F)cc1	-10%	i	i	-26	1%
CCCOc1ccc(C(F)(F)F)cc1NC(=O)c1cc(C)on1	-19%	i	i	-19	3%
Cc1cc(NC(=O)C(C)SCC(=O)N(Cc2ccccc2)c2ccccc2)no1 (stereo unspecified)	-442%	6.5µM*	?	5	?
CCOC(=O)c1cnc(-n2cc(C)cn2)nc1Nc1ccccc1OCC	-4%	1.2µM*	?	27	10%
COC(=O)c1oc2ccc(Br)cc2c1NC(=O)CN1CCN(C)CC1	-3%	i	i	-53*	-9%
O=C(CSC1=NCCS1)Nc1nc2ccccc2s1	5%	?	i	-74*	1%
CCOC(=O)C1C(c2ccc(O)c(O)c2)NC(=S)NC1(O)C(F)(F)F (stereo unspecified)	7%	i	i	-6	-1%
COC(=O)c1ccc(C(=O)N2CCCC(CNC(=O)c3ccccc3Cl)C2)cc1 (stereo unspecified)	-8%	i	i	-1	-3%
SMILES	SW480 rerep	KB-V1 cytotox	KB-3-1 cytotox	IL1B secr inh	MCF10A rerep
CCCCOc1ccc(C2C(=O)N(C3CCCCC3)CC(=O)N2CC2CCCO2)cc1 (stereo unspecified)	?	i	i	-15	-1%
COc1cc2ccccc2cc1C(=O)N(CCN(C)C)c1nc2ccc(Br)cc2s1	23µM*	?	?	-5	?
COc1ccc(C(=O)COc2ccc(C(C)=O)cc2OC)cc1OC	-9%	?	i	24	-4%
CCCOc1ccc(/C=C/c2c([N+](=O)[O-])c(=O)n(C)c(=O)n2C)cc1	-21%	i	i	-77*	7%
COC(=O)C1=C(N)Oc2cc(N(C)C)ccc2C1c1ccccc1OC (stereo unspecified)	12µM*	?	i	-19	9.2µM*
COc1ccc(C)cc1S(=O)(=O)N(C)CC(=O)N1CCC(C(N)=O)CC1	-10%	i	i	8	-1%
COc1ccc(N2C(=O)CCSC23C(=O)N(Cc2ccc(F)cc2)c2ccccc23)cc1 (stereo unspecified)	.	i	i	.	.
CCOC(=O)N1CCC(NC(=O)CN(c2ccc(C(C)C)cc2)S(=O)(=O)c2c(C)nn(C)c2C)CC1	-1%	i	?	4	6%
O=C(CSc1ncnc2nc[nH]c12)N1CCN(c2ccc(Cl)cc2)CC1	-7%	?	18µM*	-2	9%
COc1ccccc1CNC(=O)Cn1c(=O)ccc2cc(S(=O)(=O)N3CCC(C)CC3)ccc21	.	i	i	.	.
CC(C)Oc1ccc(CNC(=O)c2cc3ccccn3n2)cc1	.	i	i	.	.
CCOC(=O)c1cccc(NC(=O)/C=C/c2ccc([N+](=O)[O-])cc2)c1	-1%	4.1µM*	i	-22	18%
CC(=O)Nc1ccccc1OCC(=O)NC1CCCCC1C (stereo unspecified)	-13%	i	?	?	15%
O=C(CSc1nnc(-c2cccnc2)n1C1CCCCC1)NC1CCCCC1	-9%	18µM*	i	-6	3%
CC(C)c1ccccc1NC(=O)Nc1nnc([C@H]2C[C@H](O)[C@@H](CO)O2)s1	.	i	0.0012µM*	17	.
CCOc1ccc(CCN2C(=O)C(=O)N([C@@H](CC(C)C)CN3CCC[C@@H]3CN3C(=O)C(=O)NC[C@@H]3Cc3ccccc3)C[C@@H]2Cc2ccc(O)cc2)cc1	10%	i	?	-52*	?
COc1ccc(CC(N)c2csc(Nc3ccc(C(=O)c4ccccc4)cc3)n2)cc1 (stereo unspecified)	.	i	i	-70*	.
COc1ccc(C2=NN(C(=O)CN3CCCCC3)C(c3ccc(OC)cc3)C2)cc1 (stereo unspecified)	-7%	i	i	-12	-9%
Cc1ccc(-c2cnc(SCC(=O)N3CCCc4ccccc43)n2C)cc1	-5%	i	i	-50*	-4%
CC(C)(C)CC(C)(C)N=C1Nc2cc(Cl)c(Cl)cc2NC12C[C@H]1CCC(=O)N3CC[C@@H](C2)[C@@H]13 (stereo partly specified)	15%	?	?	-64*	?
COc1cccc(C2CC(=O)Nc3c2c(=O)n(C)c2nc4ccccc4n32)c1 (stereo unspecified)	.	i	i	.	.
